Assay results published in PubChem BioAssay (Tox21).
Inconclusive results are not listed. A call without a number means that no potency is given here. Some structures have more than one record in an assay (separate samples or runs), and their calls can disagree. Active and inactive are the calls of the source. Unless noted, calls come from the whole dose curve; as a rule, active = well fitted curve in the direction sought with a large enough effect in the repeat runs; inconclusive = weak or mixed curves; inactive = no such curve, though single readings can be large; an effect the other way counts as inactive or inconclusive.

Experiments:
[1] = qHTS assay to identify small molecule HDAC inhibitors - cell viability counter screen (AID 1259365); note: series mostly up to about 92 µM; nearly all actives have a fitted effect of over 50% in size
Outline: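 Wild-type HCT-116 cells, 1,500/well, cultured overnight, then compound-treated 2 h at 37 C. Viability measured as ATP luminescence with CellTiter-Glo after 30 min at room temperature.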

[2] = qHTS assay to identify small molecule agonists of the sonic hedgehog signaling (Shh) pathway - cell viability counter screen (AID 1259366); note: nearly all actives have a fitted effect of over 50% in size; note: potency is the fitted concentration of half-maximal effect
Outline: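 NIH/3T3-derived Gli1-Luc reporter cells, 2,000 per well, received compound after 4 h and were treated about 23 h at 37C. Viability measured in the same wells by CellTiter-Fluor fluorescence after 1 h.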

[3] = qHTS assay to identify small molecule antagonists of the sonic hedgehog signaling (Shh) pathway - cell viability counter screen (AID 1259367); note: nearly all actives have a fitted effect of over 55% in size
Outline: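 Viability was read by CellTiter-Fluor fluorescence in the same wells, reagent added 23 hr into compound treatment and incubated 1 hr at 37C. The 3T3 Gli1-Luc reporter cells (2,000/well) received conditioned medium after compound and ran 24 hr.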

[4] = qHTS assay to identify small molecule agonists of the sonic hedgehog signaling (Shh) pathway (AID 1259368; calls by dose curve;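 note: NIH/3T3-derived 3T3Gli1-Luc cells carrying a stable Gli1-driven firefly luciferase reporter; series mostly up to about 92 µM; nearly all actives have a fitted effect of over 15% in size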)
Outline: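 Read-out: firefly luciferase luminescence from a Gli1 response element reporter stably integrated in NIH/3T3-derived 3T3Gli1-Luc cells, measured 30 min at room temperature after reagent addition. Compound exposure lasted 24 hr at 37 C, 5% CO2.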

[5] = qHTS assay to identify small molecule antagonists of the sonic hedgehog signaling (Shh) pathway (AID 1259369; calls by dose curve; note: nearly all actives have a fitted effect of over 45% in size; note: potency is the fitted concentration of half-maximal effect)
Outline: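 Luminescence readout: firefly Luc under Gli1 response element in 3T3Gli1-Luc cells (NIH/3T3 clone). Antagonist mode, stimulation by conditioned medium; compound exposure 24hr at 37 C, 5% CO2.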

[6] = qHTS assay to identify small molecule agonists of the androgen receptor (AR) signaling pathway in the presence of an antagonist - cell viability counter screen (AID 1259379); note: nearly all actives have a fitted effect of over 25% in size; note: potency is the fitted concentration of half-maximal effect
Outline: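 Viability counter screen: CellTiter-Fluor fluorescence, measured in the same wells as the luciferase read-out. MDA-kb2 cells, 3,000/well, with nilutamide at 3.0uM final and compounds at 15 concentrations, 16 hr at 37C, 0% CO2.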

[7] = qHTS assay to identify small molecule agonists of the estrogen receptor beta (ER-beta) signaling pathway - cell viability counter screen (AID 1259380); note: nearly all actives have a fitted effect of over 30% in size; note: potency is the fitted concentration of half-maximal effect
Outline: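 Luminescence read-out (CellTiter-Glo, 30 min, room temp) taken in the same wells as the beta-lactamase reporter assay; ER-beta-UAS-bla HEK293T cells exposed to DMSO-dissolved compounds for 16 hr at 37C in 2% charcoal-stripped FBS medium.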

[8] = qHTS assay to identify small molecule antagonists of the estrogen receptor beta (ER-beta) signaling pathway - cell viability counter screen (AID 1259382); note: nearly all actives have a fitted effect of over 55% in size; note: potency is the fitted concentration of half-maximal effect
Outline: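 Luminescent ATP read-out (CellTiter-Glo, 30 min, RT) taken in the same wells as the bla reporter assay. HEK293T ER-beta-UAS-bla cells in 2% charcoal-stripped FBS were exposed to compounds with 1nM E2 for 16 hr at 37C.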

[9] = qHTS assay to identify small molecule agonists or antagonists of the thyroid stimulating hormone receptor (TSHR) signaling pathway - wild type cell line counter screen (AID 1259384; calls by dose curve)
Outline: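 Counter screen in untransfected Hek293: compounds (15-point titration, triplicate) plus phosphodiesterase inhibitor Ro20-1724 added after 18 h plating; 30 min RT. Intracellular cAMP via competitive d2/cryptate immunoassay, 1 h incubation.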

[10] = molecular target: Thyrotropin receptor (Homo sapiens) (UniProt P16473); test: qHTS assay to identify small molecule antagonists of the thyroid stimulating hormone receptor (TSHR) signaling pathway (AID 1259385; calls by dose curve; note: nearly all actives have a fitted effect of over 20% in size)
Chain of Thyrotropin receptor (Homo sapiens) (P16473 whole entry, looked up): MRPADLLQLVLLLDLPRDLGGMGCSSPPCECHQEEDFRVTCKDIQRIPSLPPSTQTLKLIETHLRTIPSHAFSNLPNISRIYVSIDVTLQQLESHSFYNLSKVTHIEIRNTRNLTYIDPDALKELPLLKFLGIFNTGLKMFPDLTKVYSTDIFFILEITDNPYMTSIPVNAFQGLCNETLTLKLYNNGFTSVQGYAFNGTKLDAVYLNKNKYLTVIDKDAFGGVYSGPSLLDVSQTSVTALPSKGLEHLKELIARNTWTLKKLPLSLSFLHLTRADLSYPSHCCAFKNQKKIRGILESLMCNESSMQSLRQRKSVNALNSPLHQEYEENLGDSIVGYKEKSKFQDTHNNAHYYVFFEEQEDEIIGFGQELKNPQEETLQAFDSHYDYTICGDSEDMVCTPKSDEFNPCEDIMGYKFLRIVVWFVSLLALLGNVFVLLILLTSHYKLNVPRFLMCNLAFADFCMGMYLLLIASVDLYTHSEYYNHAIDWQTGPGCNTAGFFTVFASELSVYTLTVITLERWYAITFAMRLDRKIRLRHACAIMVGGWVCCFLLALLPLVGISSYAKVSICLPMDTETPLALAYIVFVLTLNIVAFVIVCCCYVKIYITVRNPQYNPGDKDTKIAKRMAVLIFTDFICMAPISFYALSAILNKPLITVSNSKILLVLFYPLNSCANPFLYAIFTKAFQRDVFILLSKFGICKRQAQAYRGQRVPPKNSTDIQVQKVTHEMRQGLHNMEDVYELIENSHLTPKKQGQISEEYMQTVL
Outline: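 Antagonist mode: compound-treated TSHR-expressing HEK293 cells were stimulated with 1.5 ng/mL TSH (final) in presence of Ro20-1724 for 30 min at RT. HTRF cAMP detection after 1 h; each compound tested at 15 concentrations, triplicate.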

[11] = qHTS assay to identify small molecule agonists of the estrogen receptor alpha (ER-alpha) signaling pathway in the presence of an antagonist - cell viability counter screen (AID 1259386);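 note: cells exposed to compounds for 22 h at 37 °C before the viability read; nearly all actives have a fitted effect of over 30% in size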; note: potency is the fitted concentration of half-maximal effect
Outline: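 Read-out: CellTiter-Fluor fluorescence after 1hr reagent incubation, measured in the same wells as the luciferase readout. VM7Luc4E2 cells were exposed to 15 compound concentrations with 10.0nM ICI-182,780 for 22hr at 37C.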

[12] = molecular target: Progesterone receptor (Homo sapiens) (UniProt P06401); test: qHTS assay to identify small molecule agonists of the progesterone receptor (PR) signaling pathway (AID 1346784; calls by dose curve; note: nearly all actives have a fitted effect of over 30% in size; note: potency is the fitted concentration of half-maximal effect)
Chain of Progesterone receptor (Homo sapiens) (P06401 whole entry, looked up): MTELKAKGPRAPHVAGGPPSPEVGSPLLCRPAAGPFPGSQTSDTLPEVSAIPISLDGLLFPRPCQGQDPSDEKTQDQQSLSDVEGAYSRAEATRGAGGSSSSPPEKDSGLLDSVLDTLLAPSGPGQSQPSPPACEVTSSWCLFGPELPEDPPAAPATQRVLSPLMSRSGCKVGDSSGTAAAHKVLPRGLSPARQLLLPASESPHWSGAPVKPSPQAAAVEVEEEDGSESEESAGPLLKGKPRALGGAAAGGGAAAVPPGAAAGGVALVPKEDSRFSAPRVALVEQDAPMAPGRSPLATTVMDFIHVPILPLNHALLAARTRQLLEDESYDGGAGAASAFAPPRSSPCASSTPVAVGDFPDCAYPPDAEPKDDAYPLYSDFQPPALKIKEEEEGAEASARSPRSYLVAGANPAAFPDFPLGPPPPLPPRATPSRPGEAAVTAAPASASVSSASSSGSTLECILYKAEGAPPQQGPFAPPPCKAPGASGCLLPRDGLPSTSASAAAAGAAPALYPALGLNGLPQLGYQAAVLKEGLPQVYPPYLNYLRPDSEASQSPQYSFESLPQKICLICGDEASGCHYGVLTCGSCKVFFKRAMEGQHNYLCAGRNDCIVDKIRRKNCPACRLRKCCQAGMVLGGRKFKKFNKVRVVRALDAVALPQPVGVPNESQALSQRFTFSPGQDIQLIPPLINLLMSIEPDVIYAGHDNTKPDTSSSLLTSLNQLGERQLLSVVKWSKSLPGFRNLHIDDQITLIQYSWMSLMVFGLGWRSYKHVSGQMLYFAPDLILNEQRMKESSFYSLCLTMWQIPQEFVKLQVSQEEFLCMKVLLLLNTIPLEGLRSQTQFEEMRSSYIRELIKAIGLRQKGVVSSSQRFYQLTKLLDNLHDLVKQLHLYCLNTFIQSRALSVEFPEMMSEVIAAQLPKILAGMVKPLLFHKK
Outline: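 PR-UAS-bla HEK 293T cells (beta-lactamase reporter under UAS) in 2% charcoal-stripped FBS, dosed with 23 nL compound after 6 hr, incubated 16hr at 37C. LiveBLAzer B/G FRET substrate added, fluorescence read after 2 hours.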

[13] = molecular target: Progesterone receptor (Homo sapiens) (UniProt P06401); test: qHTS assay to identify small molecule antagonists of the progesterone receptor (PR) signaling pathway (AID 1346795; active = well fitted inhibition curve with a large enough effect in the signal ratio in the repeat runs, not every such curve was filed as active; the % refers to the signal ratio; note: potency is the fitted concentration of half-maximal effect)
Outline: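 PR-UAS-bla HEK293T cells with beta-lactamase reporter under UAS control, in 2% charcoal-stripped FBS, treated with compounds plus 1 nM promegestone (R5020, final) for 16 hr at 37C. Read-out: FRET beta-lactamase substrate fluorescence after 2 hr at room temperature.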

[14] = qHTS assay to identify small molecule antagonists of the progesterone receptor (PR) signaling pathway - cell viability counter screen (AID 1346798); note: series mostly up to about 92 µM; nearly all actives have a fitted effect of over 50% in size
Outline: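 PR-UAS-bla HEK293T cells, 3,000/well in 2% charcoal-stripped FBS medium, dosed with compounds plus R5020 agonist and incubated 16 h at 37C. Viability then measured in the same wells by CellTiter-Glo luminescence after 30 min at RT.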

[15] = qHTS assay to identify small molecule agonists of the progesterone receptor (PR) signaling pathway - cell viability counter screen (AID 1346799; calls by dose curve; note: nearly all actives have a fitted effect of over 45% in size; note: potency is the fitted concentration of half-maximal effect)
Outline: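 Counter screen in the PR-UAS-bla HEK293T wells (2% charcoal-stripped FBS, 16 h compound exposure at 37 C) after the bla read. CellTiter-Glo added, 30 min at room temperature, luminescence read as cell viability.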

[16] = qHTS assay to identify small molecule antagonists of the TGF-beta/Smad signaling pathway - cell viability counter screen (AID 1346824); note: nearly all actives have a fitted effect of over 50% in size
Outline: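 Cytotoxicity counter-screen run in the same wells as the beta-lactamase Smad reporter read: CellTiter-Glo luminescence after 30 min at room temperature. HEK 293T SBE-bla cells had 5 hr compound exposure at 37 C with TGF-beta1 (0.25 ng/mL stock).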

[17] = molecular target: Estrogen receptor beta (Homo sapiens) (UniProt Q92731); test: qHTS assay to identify small molecule agonists of the estrogen receptor beta (ER-beta) signaling pathway (AID 1259377; active = well fitted activation curve with a large enough effect in the signal ratio in the repeat runs, not every such curve was filed as active; the % refers to the signal ratio)
Chain of Estrogen receptor beta (Homo sapiens) (Q92731 whole entry, looked up): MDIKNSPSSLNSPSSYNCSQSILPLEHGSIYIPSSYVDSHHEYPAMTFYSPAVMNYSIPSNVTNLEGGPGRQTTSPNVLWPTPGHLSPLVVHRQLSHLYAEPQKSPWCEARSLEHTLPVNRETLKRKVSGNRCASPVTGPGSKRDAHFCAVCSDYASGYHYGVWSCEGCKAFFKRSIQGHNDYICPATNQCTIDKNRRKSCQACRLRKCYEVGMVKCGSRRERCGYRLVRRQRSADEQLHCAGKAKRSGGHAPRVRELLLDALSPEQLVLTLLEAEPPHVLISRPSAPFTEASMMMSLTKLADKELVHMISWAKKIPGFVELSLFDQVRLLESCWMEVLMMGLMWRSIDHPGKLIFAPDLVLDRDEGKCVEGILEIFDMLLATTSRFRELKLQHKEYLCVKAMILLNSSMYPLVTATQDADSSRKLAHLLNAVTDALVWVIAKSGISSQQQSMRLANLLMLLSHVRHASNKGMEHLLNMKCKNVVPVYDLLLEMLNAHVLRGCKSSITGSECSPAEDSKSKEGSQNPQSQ
Outline: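 ER-beta-UAS-bla HEK293T cells in medium with 2% charcoal-stripped FBS were exposed to compounds for 16 h at 37C. Beta-lactamase reporter activity was read as fluorescence after 2 h with LiveBLAzer B/G FRET substrate at room temperature.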

[18] = molecular target: Estrogen receptor beta (Homo sapiens) (UniProt Q92731); test: qHTS assay to identify small molecule antagonists of the estrogen receptor beta (ER-beta) signaling pathway (AID 1259378; active = well fitted inhibition curve with a large enough effect in the signal ratio in the repeat runs, not every such curve was filed as active; the % refers to the signal ratio)
Outline: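 Antagonist mode: compounds added to beta-lactamase reporter HEK293T ER-beta-UAS cells stimulated with E2 (1nM final), 16 hr at 37C. LiveBLAzer B/G FRET substrate, 2 hours room temperature, fluorescence read-out.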

[19] = molecular target: Estrogen receptor (Homo sapiens) (UniProt P03372); test: qHTS assay to identify small molecule agonists of the estrogen receptor alpha (ER-alpha) signaling pathway in the presence of an antagonist (AID 1259383; calls by dose curve; note: top concentration of the series differs between compounds; nearly all actives have a fitted effect of over 15% in size)
Chain of Estrogen receptor (Homo sapiens) (P03372 whole entry, looked up): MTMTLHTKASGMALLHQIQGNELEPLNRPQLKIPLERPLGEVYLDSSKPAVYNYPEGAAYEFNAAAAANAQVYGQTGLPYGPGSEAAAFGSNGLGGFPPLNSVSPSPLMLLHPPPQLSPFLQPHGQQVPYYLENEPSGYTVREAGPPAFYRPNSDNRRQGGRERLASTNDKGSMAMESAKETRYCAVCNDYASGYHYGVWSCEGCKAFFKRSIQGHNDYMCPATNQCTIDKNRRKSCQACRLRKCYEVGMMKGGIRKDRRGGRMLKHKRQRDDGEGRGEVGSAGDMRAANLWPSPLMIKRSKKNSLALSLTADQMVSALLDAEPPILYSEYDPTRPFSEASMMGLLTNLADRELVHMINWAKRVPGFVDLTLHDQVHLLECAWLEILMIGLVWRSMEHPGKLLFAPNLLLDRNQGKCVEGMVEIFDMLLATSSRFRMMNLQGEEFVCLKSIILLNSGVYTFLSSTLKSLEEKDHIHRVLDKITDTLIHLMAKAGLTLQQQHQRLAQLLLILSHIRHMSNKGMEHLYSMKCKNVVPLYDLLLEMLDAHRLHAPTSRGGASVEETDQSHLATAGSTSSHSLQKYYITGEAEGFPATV
Outline: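 Luciferase luminescence (ONE-Glo, 30min at room temperature) measured in VM7Luc4E2 cells after 22hr compound exposure at 15 concentrations, with 10.0nM ICI-182,780 final present; cells express endogenous ER-alpha and carry four EREs upstream of luciferase.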

Structure (SMILES) | outcome [1] | Potency [2] | Potency [3] | outcome [4] | Potency [5] | Potency [6] | Potency [7] | Potency [8] | outcome [9] | Potency [10] | Potency [11] | Potency [12] | Potency [13] | Potency [14] | Potency [15] | Potency [16] | Potency [17] | Potency [18] | Potency [19]
O=C(O)c1ccc(C(=O)O)cc1 | inactive | inactive | inactive | inactive | inactive | inactive | inactive | inactive | inactive | inactive | inactive | inactive | inactive | inactive | inactive | inactive |  |  | 
CCCCN(CCCC)CCCC | inactive | inactive | inactive | inactive |  | inactive | inactive | inactive | inactive | inactive | inactive | inactive | inactive | inactive | inactive | inactive | inactive | inactive | inactive
OCC(CO)(CBr)CBr | inactive | inactive | inactive | inactive | inactive | inactive | inactive | inactive | inactive | inactive | inactive | inactive | inactive | inactive | inactive | inactive |  |  | 
CCCCCCCCCC | inactive | inactive | inactive | inactive |  | inactive | inactive | inactive | inactive | inactive | inactive | inactive | inactive | inactive | inactive | inactive | inactive | inactive | inactive
C=C(C)C(=O)O[C@H]1C[C@@H]2CC[C@@]1(C)C2(C)C | inactive | inactive | inactive | inactive | inactive | inactive | 4.3 µM (active) and inactive | 7.65 µM (active) and inactive | inactive | inactive | inactive | inactive | 2.71 µM (active) and inactive |  | 8.58 µM (active) and inactive | inactive |  | inactive | inactive
C/C=C1/CC2C=CC1C2 (centres undefined) | inactive | inactive | inactive | inactive | inactive | inactive | inactive | inactive |  |  | inactive | inactive | inactive | inactive | inactive | inactive |  |  | inactive
CCCC(C)=O | inactive | inactive | inactive | inactive | inactive | inactive | inactive | inactive |  |  | inactive | inactive | inactive | inactive | inactive | inactive |  |  | 
CC(=O)c1ccccc1 | inactive | inactive | inactive | inactive | inactive | inactive | inactive | inactive | inactive | inactive | inactive | inactive | inactive | inactive | inactive | inactive |  |  | 
CCC(O)OC(O)CC (centres undefined) | inactive | inactive | inactive | inactive | inactive | inactive | inactive | inactive | inactive | inactive | inactive | inactive | inactive | inactive | inactive | inactive |  |  | 
O=C(O)c1cc(O)c(O)c(O)c1 | inactive | 61.7 µM (active) and inactive | inactive | inactive | 27.6 µM (active) and inactive | 55 µM (active) and inactive | inactive | inactive | inactive | inactive | 55 µM (active) | inactive | inactive | inactive | inactive | inactive |  |  | inactive
CCCCCCCCCCCCS | inactive | inactive | inactive | inactive |  | inactive | inactive | inactive | inactive | inactive | inactive | inactive | inactive | inactive | inactive | inactive | inactive | inactive | inactive
O=C(OCCOCCOC(=O)c1ccccc1)c1ccccc1 | inactive | inactive | inactive | inactive | inactive | inactive | inactive | inactive | inactive | inactive | inactive | inactive | inactive | inactive | inactive | inactive |  |  | 
C[C@H]1C[C@H]2[C@@H]3CCC4=CC(=O)C=C[C@]4(C)[C@@]3(F)[C@@H](O)C[C@]2(C)[C@@]1(O)C(=O)CO | inactive | inactive | inactive | inactive | inactive | inactive | inactive | inactive |  |  | inactive | 11.9 µM (active) |  | inactive |  | inactive |  |  | 
CCOC(=O)NNc1nncc2ccccc12 | inactive | inactive | inactive | inactive | inactive | inactive | inactive | inactive | inactive | inactive | inactive | inactive | inactive | inactive | inactive | inactive |  |  | inactive
CN(C)CCCN | inactive | inactive | inactive | inactive | inactive | inactive | inactive | inactive | inactive | inactive | inactive | inactive | inactive | inactive | inactive | inactive |  |  | 
O=C(O)CCCCCCCCCCC(=O)O | inactive | inactive | inactive | inactive | inactive | inactive | inactive | inactive | inactive | inactive | inactive | inactive | inactive | inactive | inactive | inactive |  |  | 
Fc1ccc(Br)cc1 | inactive | inactive | inactive | inactive | inactive | inactive | inactive | inactive | inactive | inactive | inactive | inactive | inactive | inactive | inactive | inactive |  |  | 
